Where “and” joins values, the source holds several entries; their conditions need not be identical. Equal entries are not always repeated. Results filed as inconclusive are left out. Calls of active or inactive are those of the source. Unless noted, calls follow the shape of the dose curve; as a rule, active = well fitted curve in the direction sought with a large enough effect in the repeat runs; inconclusive = weak or mixed curves; inactive = no such curve, though single readings can be large; an effect the other way counts as inactive or inconclusive.
Key:
[1] = molecular target: Peroxisome proliferator-activated receptor delta (Homo sapiens) (UniProt Q03181); experiment: qHTS assay to identify small molecule agonists of the peroxisome proliferator-activated receptor delta (PPARd) signaling pathway (AID 743212; calls by dose curve)
Chain of Peroxisome proliferator-activated receptor delta (Homo sapiens) (Q03181 whole entry, looked up): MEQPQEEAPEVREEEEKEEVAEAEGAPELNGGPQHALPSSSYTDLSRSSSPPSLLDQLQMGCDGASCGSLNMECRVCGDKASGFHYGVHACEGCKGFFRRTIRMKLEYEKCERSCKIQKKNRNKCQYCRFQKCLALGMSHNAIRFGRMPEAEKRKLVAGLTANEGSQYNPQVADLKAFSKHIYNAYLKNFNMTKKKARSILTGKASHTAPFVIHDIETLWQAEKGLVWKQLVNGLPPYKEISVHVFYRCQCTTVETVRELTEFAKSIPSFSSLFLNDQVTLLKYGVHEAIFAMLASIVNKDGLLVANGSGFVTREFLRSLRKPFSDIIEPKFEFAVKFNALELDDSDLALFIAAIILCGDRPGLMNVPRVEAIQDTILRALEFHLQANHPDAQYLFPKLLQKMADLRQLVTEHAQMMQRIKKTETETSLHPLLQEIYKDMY
Procedure, shortened: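 Tox21 library screened in GeneBLAzer PPARd UAS-bla HEK293H cells. After compound treatment at 37 C, a FRET-based beta-lactamase substrate was applied for 2 h and fluorescence recorded.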

[2] = qHTS assay to identify small molecule antagonists of the peroxisome proliferator-activated receptor delta (PPARd) signaling pathway - cell viability counter screen (AID 743213); also: nearly all actives have a fitted effect of over 50% in size; also: potency is read from the fitted curve at half-maximal effect
Procedure, shortened: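 Viability counter-screen, qHTS format: PPARd-bla HEK293H, L165041 300 nM final, 17 h compound exposure at 37 C, CellTiter-Glo luminescence after 30 min RT.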

[3] = molecular target: Peroxisome proliferator-activated receptor delta (Homo sapiens) (UniProt Q03181); experiment: qHTS assay to identify small molecule antagonists of the peroxisome proliferator-activated receptor delta (PPARd) signaling pathway (AID 743215; active = well fitted inhibition curve with a large enough effect in the signal ratio in the repeat runs, not every such curve was filed as active; the % refers to the signal ratio;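 also: cells stimulated with agonist L165041 at 300 nM final during compound exposure; series mostly up to about 62 µM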)
Procedure, shortened: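 Screen format: qHTS, antagonist mode. HEK293H PPARd-bla cells received compound and 300 nM L165041 (final), 17 h, 37 C. Beta-lactamase detected via FRET substrate fluorescence, 2 h, room temperature.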

[4] = qHTS assay to identify small molecule agonists of the farnesoid-X-receptor (FXR) signaling pathway - cell viability counter screen (AID 743218); also: nearly all actives have a fitted effect of over 45% in size
Procedure, shortened: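 Same-well cytotoxicity check on FXR-UAS-bla HEK 293T cells: 5 h attachment, 16 h compound at 37 C, CellTiter-Glo luminescence read at room temperature after 30 min.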

[5] = molecular target: Vitamin D3 receptor (Homo sapiens) (UniProt P11473); experiment: qHTS assay to identify small molecule agonists of the vitamin D receptor (VDR) signaling pathway (AID 743222; calls by dose curve)
Chain of Vitamin D3 receptor (Homo sapiens) (P11473 whole entry, looked up): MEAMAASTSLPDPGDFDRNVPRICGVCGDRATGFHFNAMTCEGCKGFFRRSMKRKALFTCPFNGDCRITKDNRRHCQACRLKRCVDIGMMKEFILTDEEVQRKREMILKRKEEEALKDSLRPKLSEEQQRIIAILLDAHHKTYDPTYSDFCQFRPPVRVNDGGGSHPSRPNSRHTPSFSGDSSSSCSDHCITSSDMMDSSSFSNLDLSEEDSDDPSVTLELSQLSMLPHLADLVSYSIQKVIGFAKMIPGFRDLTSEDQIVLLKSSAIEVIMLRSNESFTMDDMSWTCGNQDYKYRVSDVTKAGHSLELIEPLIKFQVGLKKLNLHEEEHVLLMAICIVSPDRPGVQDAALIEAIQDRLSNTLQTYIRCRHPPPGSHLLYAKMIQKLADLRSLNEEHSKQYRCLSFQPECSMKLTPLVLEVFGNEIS
Procedure, shortened: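 Using LiveBLAzer B/G FRET detection, agonism was scored in VDR-bla cells exposed overnight (16 h, 37C) to DMSO-dissolved compounds; substrate incubation was 2 h at room temperature.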

[6] = molecular target: Vitamin D3 receptor (Homo sapiens) (UniProt P11473); experiment: qHTS assay to identify small molecule antagonists of the vitamin D receptor (VDR) signaling pathway (AID 743223; active = well fitted inhibition curve with a large enough effect in the signal ratio in the repeat runs, not every such curve was filed as active; the % refers to the signal ratio)
Procedure, shortened: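 VDR-bla cells were treated with compound plus 3 nM final 1alpha,25-dihydroxyvitamin D3 for 16 h at 37C. Beta-lactamase reporter read by B/G FRET substrate fluorescence after 2 h at room temperature. qHTS format.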

[7] = qHTS assay to identify small molecule agonists of the vitamin D receptor (VDR) signaling pathway - cell viability counter screen (AID 743224); also: nearly all actives have a fitted effect of over 50% in size; also: potency is read from the fitted curve at half-maximal effect
Procedure, shortened: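 Counter screen for cytotoxicity: VDR-bla cells at 2,000 cells/well, 16 h compound exposure, then CellTiter-Glo luminescence after the beta-lactamase measurement.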

[8] = qHTS assay to identify small molecule antagonists of the vitamin D receptor (VDR) signaling pathway - cell viability counter screen (AID 743225); also: nearly all actives have a fitted effect of over 50% in size; also: potency is read from the fitted curve at half-maximal effect
Procedure, shortened: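 VDR-UAS-bla HEK 293T cells were plated and incubated 4 h at 37C, then dosed with compound plus 3 nM (final) 1-alpha,25-dihydroxyvitamin D3 for 16 h. After the 2 h beta-lactamase read, viability in the same wells was read as CellTiter-Glo luminescence after 30 min at room temperature.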

[9] = qHTS assay to identify small molecule agonists of the endoplasmic reticulum stress response signaling pathway - cell viability counter screen (AID 1159517; calls by dose curve; also: nearly all actives have a fitted effect of over 50% in size; also: potency is read from the fitted curve at half-maximal effect)
Procedure, shortened: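 In parallel with the ESRE reporter read, cytotoxicity was scored by CellTiter-Glo luminescence (30 min, room temperature) on HeLa ESRE-bla cells dosed for 5 hr.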

[10] = qHTS assay to identify small molecule agonists of the AP-1 signaling pathway - cell viability counter screen (AID 1159525; calls by dose curve; also: nearly all actives have a fitted effect of over 55% in size; also: potency is read from the fitted curve at half-maximal effect)
Procedure, shortened: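 Same-well cytotoxicity counter screen of the Tox21 10K library in ME-180 cells. The readout is ATP-dependent luminescence after 5 h compound treatment. Data are normalised to DMSO and tetra n-octyl ammonium bromide controls.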

[11] = qHTS assay to identify small molecule antagonists of the retinoid acid receptor (RAR) signaling pathway - cell viability counter screen (AID 1159551); also: nearly all actives have a fitted effect of over 35% in size; also: potency is read from the fitted curve at half-maximal effect
Procedure, shortened: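 Measured by luminescent ATP detection, viability reflects C3RL4 cells treated 6 h at 37 C with test chemicals in the presence of 1 uM (final) retinol.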

[12] = molecular target: Bile acid receptor (Homo sapiens) (UniProt Q96RI1); experiment: qHTS assay to identify small molecule agonists of the farnesoid-X-receptor (FXR) signaling pathway (AID 743220; active = well fitted activation curve with a large enough effect in the signal ratio in the repeat runs, not every such curve was filed as active; the % refers to the signal ratio)
Chain of Bile acid receptor (Homo sapiens) (Q96RI1 whole entry, looked up): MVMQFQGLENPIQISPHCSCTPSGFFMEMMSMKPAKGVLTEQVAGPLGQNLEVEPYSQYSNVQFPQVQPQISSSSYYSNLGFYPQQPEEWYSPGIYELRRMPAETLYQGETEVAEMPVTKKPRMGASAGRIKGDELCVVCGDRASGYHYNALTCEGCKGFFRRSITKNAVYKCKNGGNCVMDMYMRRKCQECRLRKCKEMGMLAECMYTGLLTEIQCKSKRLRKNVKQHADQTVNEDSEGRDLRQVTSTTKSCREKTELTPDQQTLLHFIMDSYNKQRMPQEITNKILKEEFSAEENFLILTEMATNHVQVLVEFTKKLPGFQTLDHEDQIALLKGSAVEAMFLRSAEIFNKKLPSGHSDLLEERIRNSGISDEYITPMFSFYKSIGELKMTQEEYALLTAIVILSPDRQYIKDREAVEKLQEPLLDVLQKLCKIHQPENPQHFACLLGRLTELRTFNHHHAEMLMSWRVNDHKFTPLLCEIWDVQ
Procedure, shortened: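 FXR-UAS-bla HEK 293T cells carrying a UAS-driven beta-lactamase reporter were plated for 5 h at 37C/5% CO2, then exposed to DMSO-dissolved Tox21 10K compounds for 16 h at 37C. A LiveBLAzer B/G FRET substrate was loaded for 2 h at room temperature before fluorescence reading.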

[13] = qHTS assay to identify small molecule antagonists of the farnesoid-X-receptor (FXR) signaling pathway - cell viability counter screen (AID 743221; active = well fitted cell-killing curve with a large enough effect in the repeat runs, not every such curve was filed as active; also: nearly all actives have a fitted effect of over 50% in size; also: potency is read from the fitted curve at half-maximal effect)
Procedure, shortened: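 GeneBLAzer FXR-UAS-bla HEK 293T cells, compound plus chenodeoxycholic acid (50 uM final), 16 h at 37 C. CellTiter-Glo added to the same wells after the beta-lactamase read; luminescence read after 30 min at room temperature as viability.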

[14] = molecular target: Nuclear receptor ROR-gamma (Homo sapiens) (UniProt P51449); experiment: qHTS assay to identify small molecule antagonists of the retinoid-related orphan receptor gamma (ROR-gamma) signaling pathway (AID 1159521)
Procedure, shortened: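 Tet-on ROR-gamma CHO cells with ROR response element-luciferase reporter; compounds added 2 hr before 1 uM doxycycline induction, then 16 hr at 37 C. Antagonism scored as decreased ONE-Glo luminescence.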

[15] = qHTS assay to identify small molecule agonists of the RXR signaling pathway - cell viability counter screen (AID 1159529); also: nearly all actives have a fitted effect of over 50% in size; also: potency is read from the fitted curve at half-maximal effect
Procedure, shortened: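 RXR-alpha-UAS-bla HEK 293T cells in medium with 2% charcoal-stripped FBS were pre-incubated 5 hr, then compound-treated 16 hr at 37 C. Viability was read by CellTiter-Glo luminescence in the same wells as the beta-lactamase assay, with tetraoctyl ammonium bromide as positive control.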

[16] = qHTS assay to identify small molecule antagonists of the retinoid-related orphan receptor gamma (ROR-gamma) signaling pathway - cell viability counter screen (AID 1159520); also: nearly all actives have a fitted effect of over 50% in size; also: potency is read from the fitted curve at half-maximal effect
Procedure, shortened: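 Tet-on ROR gamma CHO cells were given compounds for 2 hr, then doxycycline hyclate at 1 uM final, and incubated 16 hr at 37 C. Viability was measured as ATP content by CellTiter-Glo luminescence.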

[17] = qHTS assay to identify small molecule agonists of the AP-1 signaling pathway (AID 1159526; calls by dose curve)
[18] = molecular target: Bile acid receptor (Homo sapiens) (UniProt Q96RI1); experiment: qHTS assay to identify small molecule antagonists of the farnesoid-X-receptor (FXR) signaling pathway (AID 743217; active = well fitted inhibition curve with a large enough effect in the signal ratio in the repeat runs, not every such curve was filed as active; the % refers to the signal ratio)
Procedure, shortened: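 Quantitative HTS, beta-lactamase reporter format: FXR-UAS-bla HEK 293T cells co-treated 16 h at 37 °C with compounds and 50 uM final chenodeoxycholic acid, then read by B/G FRET fluorescence.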

Measured: Potency

CCCC(CC)CCCCCCCN (stereo not drawn)
active: [9] 39.9 µM
not listed: [12] | [13] | [14] | [15] | [16] | [17] | [18]
inactive: all other assays above

COc1ccc2sc(C(=O)Nc3nnn[nH]3)c(OC(C)C)c2c1
active: [9] 19.4 µM | [14] 12.1 µM
inactive: [2] | [4] | [12] | [13] | [7] | [8] | [10] | [11]

Oc1c(Br)cc(Br)c2cccnc12
active: [2] 3.35 µM | [7] 3.35 µM | [15] 1.51 µM
inactive: [4] | [13] | [9] | [10] | [11]

CC(C)(c1cc(Br)c(O)c(Br)c1)c1cc(Br)c(O)c(Br)c1
active: [8] 43.5 µM | [9] 48.8 µM and 15.5 µM | [16] 60.9 µM | [10] 48.8 µM and 48.9 µM | [15] 54.8 µM and 48.9 µM and 46.3 µM
inactive: [4] | [12] | [13] | [11]

Clc1ccccc1CN1CCc2sccc2C1
inactive: [2] | [4] | [13] | [7] | [8] | [9] | [16] | [15] | [11]

CC(C)c1cccc(C(C)C)c1N1C(=O)c2ccc(O)cc2C1=O
inactive: [4] | [13] | [9]
active: [7] 43.6 µM | [8] 49 µM | [16] 27.3 µM | [11] 61.1 µM

COc1cc(C(=O)NS(=O)(=O)c2ccccc2C)ccc1Cc1cn(C)c2ccc(NC(=O)OC3CCCC3)cc12
inactive: [2] | [13] | [6] | [7] | [8] | [9] | [16] | [15] | [11]

CN(C)c1ccc(N=NS(=O)(=O)O)cc1
inactive: [4] | [13] | [7] | [9] | [17] | [11]
active: [14] 4.33 µM

CCCCC(CC)COC(=O)c1ccc(O)cc1 (stereo not drawn)
inactive: [1] | [12] | [5]
active: [2] 34.5 µM and 38.9 µM | [13] 48.8 µM | [7] 21.8 µM and 49 µM | [8] 15.4 µM and 38.9 µM | [9] 49 µM | [10] 24.5 µM and 49 µM | [15] 38.8 µM and 49 µM

Cc1c(C)n(Cc2ccccc2)c2ccc(C(=O)OCCN(C)C)cc12
inactive: [18] | [12] | [13] | [5] | [6] | [9] | [10] | [11]

From PubChem BioAssay (Tox21)
